Data taken from publication PMC11062922 (Nature Chemical Biology, 2023).
Read-outs that look alike come from different tables or passages of the source.

Key:
Parameters in all cases: species or system human, MV4-11 + K-562 + COLO205 + SK-N-BE2 + OVCAR-8
[1] = test system: CDC42BPG; details: read-out: apparent Kd, n = 1
[2] = test system: MAPK11; details: read-out: apparent Kd; compound concentrations: 100 nM and 1000 nM (sheet 'Samples'), CATDS: 0.36528894613698598; n = 1
[3] = test system: MAPKAPK2; details: read-out: apparent Kd; compound concentrations: 100 nM and 1000 nM (sheet 'Samples'), CATDS: 0.21813918573992899; n = 1
[4] = test system: TNK2; details: read-out: apparent Kd; compound concentrations: 100 nM and 1000 nM (sheet 'Samples'), CATDS: 0.23701561839687901; n = 1
[5] = test system: CDC42BPA; details: read-out: apparent Kd, n = 1
[6] = test system: CDC42BPB; details: read-out: apparent Kd, n = 1
[7] = test system: PKN1; details: read-out: apparent Kd, n = 1
[8] = test system: PRKACA; details: read-out: apparent Kd, compound concentrations: 100 nM and 1000 nM (sheet 'Samples'), n = 1
[9] = test system: PRKACB; details: read-out: apparent Kd, compound concentrations: 100 nM and 1000 nM (sheet 'Samples'), n = 1
[10] = test system: PRKG1; details: read-out: apparent Kd, n = 1
[11] = test system: PRKX; details: read-out: apparent Kd, n = 1
[12] = test system: ROCK1; details: read-out: apparent Kd, compound concentrations: 100 nM and 1000 nM (sheet 'Samples'), n = 1
[13] = test system: ROCK2; details: read-out: apparent Kd, n = 1
[14] = test system: LATS1; details: read-out: apparent Kd, n = 1
[15] = test system: PKN2; details: read-out: apparent Kd, n = 1
[16] = test system: PRKCA; details: read-out: apparent Kd, n = 1
[17] = test system: PRKCD; details: read-out: apparent Kd, n = 1
[18] = test system: TP53RK; details: read-out: apparent Kd; compound concentrations: 100 nM and 1000 nM (sheet 'Samples'), CATDS: 4.1650793572711099E-2; n = 1
[19] = test system: MYLK3; details: read-out: apparent Kd; compound concentrations: 100 nM and 1000 nM (sheet 'Samples'), CATDS: 0.26108904226554702; n = 1
[20] = test system: NLK; details: read-out: apparent Kd; compound concentrations: 100 nM and 1000 nM (sheet 'Samples'), CATDS: 0.267890772302949; n = 1
[21] = test system: TNIK; details: read-out: apparent Kd; compound concentrations: 100 nM and 1000 nM (sheet 'Samples'), CATDS: 0.264395551516103; n = 1
[22] = test system: CDC42; details: read-out: apparent Kd; compound concentrations: 100 nM and 1000 nM (sheet 'Samples'), CATDS: 0.328417840290395; n = 1
[23] = test system: CDK6; details: read-out: apparent Kd; compound concentrations: 100 nM and 1000 nM (sheet 'Samples'), CATDS: 0.35899533679328099; n = 1
[24] = test system: MAP2K1; details: read-out: apparent Kd; compound concentrations: 100 nM and 1000 nM (sheet 'Samples'), CATDS: 0.31550250727948498; n = 1
[25] = test system: CHEK1; details: read-out: apparent Kd; compound concentrations:100 nM and 1000 nM (sheet 'Samples'); n = 1
[26] = test system: GSK3A; details: read-out: apparent Kd; compound concentrations:100 nM and 1000 nM (sheet 'Samples'); n = 1
[27] = test system: MELK; details: read-out: apparent Kd; compound concentrations:100 nM and 1000 nM (sheet 'Samples'); n = 1
[28] = test system: PIM1; details: read-out: apparent Kd; compound concentrations:100 nM and 1000 nM (sheet 'Samples'); n = 1
[29] = test system: PRKCB; details: read-out: apparent Kd; compound concentrations:100 nM and 1000 nM (sheet 'Samples'); n = 1
[30] = test system: PRKCI; details: read-out: apparent Kd; compound concentrations:100 nM and 1000 nM (sheet 'Samples'); n = 1
[31] = test system: PRKCZ; details: read-out: apparent Kd; compound concentrations:100 nM and 1000 nM (sheet 'Samples'); n = 1
[32] = test system: RPS6KA5; details: read-out: apparent Kd; compound concentrations:100 nM and 1000 nM (sheet 'Samples'); n = 1
[33] = test system: RPS6KB1; details: read-out: apparent Kd; compound concentrations:100 nM and 1000 nM (sheet 'Samples'); n = 1
[34] = test system: IRAK3; details: read-out: apparent Kd; compound concentrations:100 nM and 1000 nM (sheet 'Samples'); n = 1
[35] = test system: MAPK14; details: read-out: apparent Kd; compound concentrations:100 nM and 1000 nM (sheet 'Samples'); n = 1
[36] = test system: PIK3CA; details: read-out: apparent Kd; compound concentrations:100 nM and 1000 nM (sheet 'Samples'); n = 1
[37] = test system: PIK3CD; details: read-out: apparent Kd; compound concentrations:100 nM and 1000 nM (sheet 'Samples'); n = 1
[38] = test system: STK16; details: read-out: apparent Kd; compound concentrations:100 nM and 1000 nM (sheet 'Samples'); n = 1
[39] = test system: CAMK4; details: read-out: apparent Kd; compound concentrations:100 nM and 1000 nM (sheet 'Samples'); n = 1
[40] = test system: CDK2; details: read-out: apparent Kd; compound concentrations:100 nM and 1000 nM (sheet 'Samples'); n = 1
[41] = test system: CDK4; details: read-out: apparent Kd; compound concentrations:100 nM and 1000 nM (sheet 'Samples'); n = 1
[42] = test system: ILK; details: read-out: apparent Kd; compound concentrations:100 nM and 1000 nM (sheet 'Samples'); n = 1
[43] = test system: OPA1; details: read-out: apparent Kd; compound concentrations:100 nM and 1000 nM (sheet 'Samples'); n = 1
[44] = test system: SMC4; details: read-out: apparent Kd; compound concentrations:100 nM and 1000 nM (sheet 'Samples'); n = 1
[45] = test system: VDAC3; details: read-out: apparent Kd; compound concentrations:100 nM and 1000 nM (sheet 'Samples'); n = 1
[46] = compound concentrations:100 nM and 1000 nM (sheet 'Samples')

## Nc1c(C(=O)c2cccc(CCS(N)(=O)=O)c2)cnn1-c1ccc(F)cc1 [RO1162009-000]
[1]; compound concentrations: 100 nM and 1000 nM (sheet 'Samples'), CATDS: 0.22426146716058901
  potency estimated from few doses: 1250 nM
[2]
  potency estimated from few doses: 500 nM
[3]
  potency estimated from few doses: 1340 nM
[4]
  potency estimated from few doses: 1100 nM

## NCCCC(NC(=O)c1cc(Br)c(-c2ccnc3[nH]ccc23)s1)c1ccccc1.NCCCC(NC(=O)c1cc(Br)c(-c2ccnc3[nH]ccc23)s1)c1ccccc1.O=C(O)C(F)(F)F.O=C(O)C(F)(F)F (stereo not shown) [GSK1287544A]
[5]; compound concentrations: 100 nM and 1000 nM (sheet 'Samples'), CATDS: 6.9468579457902302E-2
  potency estimated from few doses: 735 nM
[6]; compound concentrations: 100 nM and 1000 nM (sheet 'Samples'), CATDS: 0.12045997656794601
  potency estimated from few doses: 111 nM
[1]; compound concentrations: 100 nM and 1000 nM (sheet 'Samples'), CATDS: 0.15429937992002599
  potency estimated from few doses: 65 nM
[7]; compound concentrations: 100 nM and 1000 nM (sheet 'Samples'), CATDS: 6.0218156247889197E-2
  potency estimated from few doses: 1750 nM
[8]; CATDS: 0.135293982303474
  potency estimated from few doses: 85.3 nM
[9]; CATDS: 0.11075307193468301
  potency estimated from few doses: 137 nM
[10]; compound concentrations: 100 nM and 1000 nM (sheet 'Samples'), CATDS: 7.6658344406139403E-2
  potency estimated from few doses: 465 nM
[11]; compound concentrations: 100 nM and 1000 nM (sheet 'Samples'), CATDS: 6.23454867877557E-2
  potency estimated from few doses: 1370 nM
[12]; CATDS: 0.22662167781686399
  potency estimated from few doses: 33.3 nM
[13]; compound concentrations: 100 nM and 1000 nM (sheet 'Samples'), CATDS: 0.23262842536730999
  potency estimated from few doses: 31.9 nM

## NCCC(NC(=O)c1cc(Br)c(-c2ccnc3[nH]ccc23)s1)c1ccccc1.NCCC(NC(=O)c1cc(Br)c(-c2ccnc3[nH]ccc23)s1)c1ccccc1.O=C(O)C(F)(F)F.O=C(O)C(F)(F)F (stereo not shown) [GSK1307810A]
[5]; compound concentrations: 100 nM and 1000 nM (sheet 'Samples'), CATDS: 7.0311293069570804E-2
  potency estimated from few doses: 227 nM
[6]; compound concentrations: 100 nM and 1000 nM (sheet 'Samples'), CATDS: 0.16933732506395899
  potency estimated from few doses: 30.4 nM
[1]; compound concentrations: 100 nM and 1000 nM (sheet 'Samples'), CATDS: 0.24390813090815999
  potency estimated from few doses: 17.2 nM
[14]; compound concentrations: 100 nM and 1000 nM (sheet 'Samples'), CATDS: 4.6540265787969097E-2
  potency estimated from few doses: 1110 nM
[7]; compound concentrations: 100 nM and 1000 nM (sheet 'Samples'), CATDS: 4.7667379026866498E-2
  potency estimated from few doses: 988 nM
[15]; compound concentrations: 100 nM and 1000 nM (sheet 'Samples'), CATDS: 4.4394319464929097E-2
  potency estimated from few doses: 1410 nM
[8]; CATDS: 0.118024991958308
  potency estimated from few doses: 60.2 nM
[9]; CATDS: 8.0327411283578495E-2
  potency estimated from few doses: 153 nM
[16]; compound concentrations: 100 nM and 1000 nM (sheet 'Samples'), CATDS: 4.1587552070859297E-2
  potency estimated from few doses: 2070 nM
[17]; compound concentrations: 100 nM and 1000 nM (sheet 'Samples'), CATDS: 4.48878810193531E-2
  potency estimated from few doses: 1330 nM
[10]; compound concentrations: 100 nM and 1000 nM (sheet 'Samples'), CATDS: 6.8591269035778196E-2
  potency estimated from few doses: 245 nM
[11]; compound concentrations: 100 nM and 1000 nM (sheet 'Samples'), CATDS: 6.1188840569936599E-2
  potency estimated from few doses: 360 nM
[12]; CATDS: 0.14218227493934099
  potency estimated from few doses: 41.6 nM
[13]; compound concentrations: 100 nM and 1000 nM (sheet 'Samples'), CATDS: 0.152164814838194
  potency estimated from few doses: 36.7 nM
[18]
  potency estimated from few doses: 2050 nM

## O=C(Nc1n[nH]c2cc(-c3ccccc3)ccc12)C1CC1 [SB-732941]
[1]; compound concentrations: 100 nM and 1000 nM (sheet 'Samples'), CATDS: 0.214831425335373
  potency estimated from few doses: 2210 nM
[19]
  potency estimated from few doses: 1450 nM
[20]
  potency estimated from few doses: 1380 nM
[21]
  potency estimated from few doses: 1420 nM

## CCn1c(-c2ccccn2)nc2cnccc21 [SB-736398]
[22]
  potency estimated from few doses: 1930 nM
[23]
  potency estimated from few doses: 1630 nM
[24]
  potency estimated from few doses: 2100 nM

## CCn1c(-c2nonc2N)nc2cncc(CNC3CCNCC3)c21 [SB-747651A]
[5]; [46]
  potency estimated from few doses: 1740 nM
[6]; [46]
  potency estimated from few doses: 1900 nM
[25]
  potency estimated from few doses: 2160 nM
[26]
  potency estimated from few doses: 1100 nM
[14]; [46]
  potency estimated from few doses: 782 nM
[27]
  potency estimated from few doses: 655 nM
[28]
  potency estimated from few doses: 1120 nM
[7]; [46]
  potency estimated from few doses: 40 nM
[15]; [46]
  potency estimated from few doses: 94.5 nM
[16]; [46]
  potency estimated from few doses: 197 nM
[29]
  potency estimated from few doses: 153 nM
[17]; [46]
  potency estimated from few doses: 632 nM
[30]
  potency estimated from few doses: 1480 nM
[31]
  potency estimated from few doses: 2000 nM
[10]; [46]
  potency estimated from few doses: 702 nM
[11]; [46]
  potency estimated from few doses: 1590 nM
[13]; [46]
  potency estimated from few doses: 36.2 nM
[32]
  potency estimated from few doses: 96.1 nM
[33]
  potency estimated from few doses: 22.2 nM

## O=C(Nc1n[nH]c2nc(-c3ccccc3)c(Br)cc12)C1CC1 [SB-708998]
[1]; [46]
  potency estimated from few doses: 1880 nM
[34]
  potency estimated from few doses: 1410 nM
[35]
  potency estimated from few doses: 1640 nM
[36]
  potency estimated from few doses: 245 nM
[37]
  potency estimated from few doses: 187 nM
[28]
  potency estimated from few doses: 1280 nM
[38]
  potency estimated from few doses: 1890 nM

## O=C(Nc1n[nH]c2nc(-c3nccs3)c(Br)cc12)C1CC1 [SB-742251]
[39]
  potency estimated from few doses: 1800 nM
[40]
  potency estimated from few doses: 1640 nM
[41]
  potency estimated from few doses: 1480 nM
[26]
  potency estimated from few doses: 873 nM
[42]
  potency estimated from few doses: 2010 nM
[43]
  potency estimated from few doses: 1520 nM
[44]
  potency estimated from few doses: 1950 nM
[45]
  potency estimated from few doses: 2000 nM
